Assay results published in PubChem BioAssay AID1159580 (chemical genetic matrix, 2015).
Among all 5,500 compounds or so, about 2,000 (36%) were called active. Inconclusive results (about 18%) are left out. Rule as the data show it: active = normalized growth mostly below about 0.91 (no sharp cut-off); inconclusive = no clear call, values can overlap the other calls; inactive = mostly above about 0.92. Some of the results follow.

Assay: chemical genetic growth profiling, strain panel (AID 1159580);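 also: tested at 20 µM; growth read once vehicle control cultures reached saturation at 30 °C; 1 = growth at the plate median or of vehicle wells; lower values mean less growth of the strain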
Settings: growth OD

Measured: normalized growth

CC(=O)O[C@H]1C[C@@]2(C)[C@@H](C[C@@H](O)C3[C@]2(C)CC[C@H]2[C@H](C)[C@H](O)CC[C@]32C)/C1=C(/CCC=C(C)C)C(=O)O (some centres undefined)
inactive: S. cerevisiae deletion strains, locus YJL187C, strain SWE1 (second series), stronger effect = lower value 1.01 | S. cerevisiae deletion strains, locus YJL187C, strain SWE1, stronger effect = lower value 1.04 | S. cerevisiae deletion strains, locus YJR043C, strain POL32, stronger effect = lower value 1 | S. cerevisiae deletion strains, locus YJR066W, strain TOR1, stronger effect = lower value 0.983 | S. cerevisiae deletion strains, locus YKL009W, strain mrt4, stronger effect = lower value 0.99 | S. cerevisiae deletion strains, locus YKL068W, stronger effect = lower value 1.01 | S. cerevisiae deletion strains, locus YKL085W, strain MDH1 (second series), stronger effect = lower value 0.997 | S. cerevisiae deletion strains, locus YKL085W, strain MDH1, stronger effect = lower value 0.997 | S. cerevisiae deletion strains, locus YKL160W, strain elf1, stronger effect = lower value 1.07 | S. cerevisiae deletion strains, locus YKL190W, strain CNB1, stronger effect = lower value 1.01 | S. cerevisiae deletion strains, locus YKR001C, strain vps1, stronger effect = lower value 1.03 | S. cerevisiae deletion strains, locus YKR026C, strain gcn3, stronger effect = lower value 1.01 | S. cerevisiae deletion strains, locus YKR091W, strain srl3, stronger effect = lower value 1.03 | S. cerevisiae deletion strains, locus YLL001W, strain dnm1, stronger effect = lower value 1.04 | S. cerevisiae deletion strains, locus YLL026W, stronger effect = lower value 1.02 | S. cerevisiae deletion strains, locus YLL041C, strain sdh2, stronger effect = lower value 1.02 | S. cerevisiae deletion strains, locus YLR027C, strain aat2, stronger effect = lower value 1.01 | S. cerevisiae deletion strains, locus YLR039C, strain RIC1, stronger effect = lower value 0.996 | S. cerevisiae deletion strains, locus YLR058C, strain SHM2, stronger effect = lower value 1.04 | S. cerevisiae deletion strains, locus YLR102C, strain apc9, stronger effect = lower value 1.02 | S. cerevisiae deletion strains, locus YLR113W, strain HOG1, stronger effect = lower value 0.957 | S. cerevisiae deletion strains, locus YLR221C, strain rsa3, stronger effect = lower value 1.06 | S. cerevisiae deletion strains, locus YLR258W, strain gsy2, stronger effect = lower value 1.03 | S. cerevisiae deletion strains, locus YLR262C, strain YPT6 (second series), stronger effect = lower value 0.991 | S. cerevisiae deletion strains, locus YLR262C, strain YPT6, stronger effect = lower value 0.997 | S. cerevisiae deletion strains, locus YLR268W, strain sec22, stronger effect = lower value 1.01 | S. cerevisiae deletion strains, locus YLR320W, strain mms22, stronger effect = lower value 1.06 | S. cerevisiae deletion strains, locus YLR330W, strain CHS5, stronger effect = lower value 1.01 | S. cerevisiae deletion strains, locus YLR342W, strain FKS1 (second series), stronger effect = lower value 1.03 | S. cerevisiae deletion strains, locus YLR342W, strain FKS1, stronger effect = lower value 1.04 | S. cerevisiae deletion strains, locus YLR357W, strain rsc2, stronger effect = lower value 1.1 | S. cerevisiae deletion strains, locus YLR370C, strain arc18, stronger effect = lower value 1.03 | S. cerevisiae deletion strains, locus YLR371W, strain rom2, stronger effect = lower value 1.01 | S. cerevisiae deletion strains, locus YLR384C, strain iki3, stronger effect = lower value 1.04 | S. cerevisiae deletion strains, locus YLR418C, strain cdc73, stronger effect = lower value 1.05 | S. cerevisiae deletion strains, locus YML016C, strain PPZ1, stronger effect = lower value 1 | S. cerevisiae deletion strains, locus YML032C, strain rad52, stronger effect = lower value 1.02 | S. cerevisiae deletion strains, locus YML120C, strain ndi1, stronger effect = lower value 1.05 | S. cerevisiae deletion strains, locus YML124C, strain tub3, stronger effect = lower value 1.03 | S. cerevisiae deletion strains, locus YMR058W, strain fet3, stronger effect = lower value 1.03 | S. cerevisiae deletion strains, locus YMR078C, strain ctf18, stronger effect = lower value 1.02 | S. cerevisiae deletion strains, locus YMR125W, strain sto1, stronger effect = lower value 1.04 | S. cerevisiae deletion strains, locus YMR129W, stronger effect = lower value 1.02 | S. cerevisiae deletion strains, locus YMR205C, strain PFK2, stronger effect = lower value 1.04 | S. cerevisiae deletion strains, locus YMR223W, strain ubp8, stronger effect = lower value 1.05 | S. cerevisiae deletion strains, locus YMR231W, strain pep5, stronger effect = lower value 1.02 | S. cerevisiae deletion strains, locus YMR307W, strain GAS1, stronger effect = lower value 0.995 | S. cerevisiae deletion strains, locus YNL067W, strain RPL9B, stronger effect = lower value 1.01 | S. cerevisiae deletion strains, locus YNL071W, strain lat1, stronger effect = lower value 1.03 | S. cerevisiae deletion strains, locus YNL153C, strain GIM3, stronger effect = lower value 1.02 | S. cerevisiae deletion strains, locus YNL183C, strain NPR1, stronger effect = lower value 0.936 | S. cerevisiae deletion strains, locus YNL209W, strain ssb2, stronger effect = lower value 1.03 | S. cerevisiae deletion strains, locus YNL233W, strain BNI4, stronger effect = lower value 1.01 | S. cerevisiae deletion strains, locus YNL248C, strain rpa49, stronger effect = lower value 1.05 | S. cerevisiae deletion strains, locus YNL250W, strain rad50, stronger effect = lower value 1.03 | S. cerevisiae deletion strains, locus YNL271C, strain bni1, stronger effect = lower value 1.02 | S. cerevisiae deletion strains, locus YNL298W, strain CLA4, stronger effect = lower value 1.02 | S. cerevisiae deletion strains, locus YNL307C, strain MCK1, stronger effect = lower value 1.03 | S. cerevisiae deletion strains, locus YNL322C, strain KRE1 (second series), stronger effect = lower value 1.05 | S. cerevisiae deletion strains, locus YNR049C, strain mso1, stronger effect = lower value 1.05 | S. cerevisiae deletion strains, locus YNR052C, strain pop2, stronger effect = lower value 1.03 | S. cerevisiae deletion strains, locus YOL012C, strain htz1 1.07 | S. cerevisiae deletion strains, locus YOL147C, strain pex11, stronger effect = lower value 1.04 | S. cerevisiae deletion strains, locus YOR001W, strain rrp6, stronger effect = lower value 1.01 | S. cerevisiae deletion strains, locus YOR061W, strain CKA2, stronger effect = lower value 0.999 | S. cerevisiae deletion strains, locus YOR069W, strain VPS5, stronger effect = lower value 1.02 | S. cerevisiae deletion strains, locus YOR070C, strain gyp1, stronger effect = lower value 1.03 | S. cerevisiae deletion strains, locus YOR080W, strain dia2, stronger effect = lower value 1.04 | S. cerevisiae deletion strains, locus YOR083W, strain WHI5, stronger effect = lower value 1.06 | S. cerevisiae deletion strains, locus YOR106W, strain vam3, stronger effect = lower value 1.04 | S. cerevisiae deletion strains, locus YOR136W, strain idh2, stronger effect = lower value 1.02 | S. cerevisiae deletion strains, locus YOR144C, strain elg1, stronger effect = lower value 1.02 | S. cerevisiae deletion strains, locus YOR184W, strain ser1, stronger effect = lower value 1.02 | S. cerevisiae deletion strains, locus YOR231W, strain MKK1, stronger effect = lower value 0.956 | S. cerevisiae deletion strains, locus YOR265W, strain rbl2, stronger effect = lower value 1.02 | S. cerevisiae deletion strains, locus YOR270C, strain vph1, stronger effect = lower value 1 | S. cerevisiae deletion strains, locus YOR290C, strain snf2, stronger effect = lower value 0.974 | S. cerevisiae deletion strains, locus YOR316C, strain cot1, stronger effect = lower value 1.02 | S. cerevisiae deletion strains, locus YPL051W, strain arl3, stronger effect = lower value 1.04 | S. cerevisiae deletion strains, locus YPL078C, strain atp4, stronger effect = lower value 1.02 | S. cerevisiae deletion strains, locus YPL106C, strain sse1, stronger effect = lower value 1.07 | S. cerevisiae deletion strains, locus YPL240C, strain hsp82, stronger effect = lower value 1.03 | S. cerevisiae deletion strains, locus YPL256C, strain CLN2, stronger effect = lower value 0.986 | S. cerevisiae deletion strains, locus YPR119W, strain clb2, stronger effect = lower value 1.02 | S. cerevisiae deletion strains, locus YPR141C, strain kar3, stronger effect = lower value 1.03 | S. cerevisiae deletion strains, locus YPR163C, strain tif3, stronger effect = lower value 1.04 | S. cerevisiae deletion strains, locus YPR167C, strain met16, stronger effect = lower value 1.03 | S. cerevisiae deletion strains, strain wtn01, stronger effect = lower value 1.02 | S. cerevisiae strains, strain wild type, stronger effect = lower value 1.01
